# Data taken from PubChem BioAssay (NCATS).
# “And” between values parts separate entries of the source, which are not always exact repeats. Identical values can stand only once. Results filed as inconclusive are left out. A call without a number means that no potency is given here. The source made the active and inactive calls. Calls come from the whole dose curve; as a rule, active = well fitted cell-killing curve with a large enough effect; inconclusive = small, poorly fitted or top-dose-only effect; inactive = flat fitted curve, though single readings scatter. Peptide text beside a SMILES is read from it.
# Assay: qHTS of pediatric cancer cell lines to identify multiple opportunities for drug repurposing: Primary screen for control Hh wild type fibroblast cells (AID 1347106); note: nearly all actives have a fitted effect of over 55% in size
# Details: Hh wild-type fibroblast viability, CellTiter-Glo luminescence, 48 h; series mostly up to 46 µM
# Excerpt: Drug repurposing or repositioning has been offered as a strategy for drug development in oncology programs. This approach has special potential for childhood cancers and other rare or orphan diseases, where the expected return on new drug development has been a disincentive to pharmaceuticals.
# In this project we exploit the poly-pharmacology of drugs to discover new indications via phenotypic screening of a panel of 19 well-characterized cell lines derived from solid tumors seen in children and adolescents. The goal is to identify approved drugs with previously unrecognized anticancer properties that has the potential to reveal new mechanisms and biological processes involved in carcinogenesis or drug resistance. We employed a titration-based paradigm (quantitative high-throughput screening or qHTS), where all compounds were tested at multiple concentrations for their effect on cell viability. Concentration-response curves (CRCs) were derived directly from the primary screen, and both potency and efficacy values were used to identify compounds with robust bioactivity profiles. We screened the NIH Chemical Genomics Center (NCGC) Pharmaceutical Collection (NPC) and Mechanism Interrogation Plate (MIPE) small molecule collections of approved and investigational compounds against these cell lines; and measured metabolically active cells after 48 hours of compound treatment as a proxy for cell viability.
# Assay Submitter: Nathalia J. Martinez, National Center for Advancing Translational Sciences, National Institutes of Health, Rockville, MD, USA; email: natalia.martinez@nih.gov
# [1] Shen, M et al. Quantitative high-throughput phenotypic screening of pediatric cancer cell lines identifies multiple opportunities for drug repurposing. Oncotarget 2017 Dec 19;9(4):4758-4772. PMID 29435139.
# The cells were obtained from University of North Carolina (UNC), Pediatric Preclinical Testing Program (PPT), and Coriell Institute (CI).
# qHTS cell viability assay:
# Cells were assayed in growth media at a density of 500-1,000 cells/well. Five microliters of cells were dispensed into 1,536-well, white, solid-bottom, TC-treated plates (Greiner Bio One) using a multidrop dispenser and incubated at 37 degrees C, 5% CO2, under a humidified atmosphere for 5 hours. Twenty-three nanoliters of compounds and controls (neutral control DMSO or positive control bortezomib at final concentration of 2.3 µM) were subsequently transferred by Kalypsys pintool. For primary screens, the MIPE collection was tested at 11-point dilutions (final concentrations range from 0.78 nM to 46 µM) and the NPC collection at 8-point dilutions (final concentrations range from 0.59 nM to 46 µM). Compounds tested in follow-up screens were assayed at 11-point dilutions. Cells were incubated for 48 hours, followed by addition of 3 µL of CellTiter-Glo (Promega). After a 15 min incubation at room temperature, samples were analyzed for luminescence intensity using a ViewLux High-throughput CCD imager equipped with clear filters.
# Potency is the fitted concentration of half-maximal effect.
row,SMILES,Potency
1,CS(=O)(=O)OCCCCOS(C)(=O)=O,inactive
2,CC(=O)N1CCN(c2ccc(OC[C@H]3CO[C@](Cn4ccnc4)(c4ccc(Cl)cc4Cl)O3)cc2)CC1,inactive
3,Cc1c(OCC(F)(F)F)ccnc1CS(=O)c1nc2ccccc2[nH]1 (stereo not given),inactive
4,CCOC(=O)c1c(C)n(C)c2ccc(O)cc12,inactive
5,NC(=NCc1ccccc1)NC(=O)c1nc(Cl)c(N)nc1N,inactive
6,CC(C)c1ccc2c(c1)c(SC(C)(C)C)c(CC(C)(C)C(=O)O)n2Cc1ccc(Cl)cc1,inactive
7,O=C(O)c1cccnc1Nc1cccc(C(F)(F)F)c1,inactive
8,Nc1ccc(S(N)(=O)=O)cc1,inactive
9,CNC[C@@H](O)[C@@H](O)[C@H](O)[C@H](O)CO,inactive
10,COc1ccccc1N1CCN(CCN(C(=O)C2CCCCC2)c2ccccn2)CC1,inactive
11,O=P(O)(O)C(O)(Cn1ccnc1)P(=O)(O)O,inactive
12,CCCCN(CCCC)CCC(O)c1cc2c(Cl)cc(Cl)cc2c2cc(C(F)(F)F)ccc12 (stereo not given),inactive
13,CCOC(=O)C1=C(O)C(=O)N(Cc2ccccc2)C1,inactive
14,CN(C)CCc1c[nH]c2ccc(Cn3cncn3)cc12,inactive
15,Cc1cc(=O)c2c(O)c3c(O)cc(=O)c4c3c3c(cc(O)c1c23)C(C)(C)C=4O,inactive
16,Cc1cccc(CN2CCN(C(c3ccccc3)c3ccc(Cl)cc3)CC2)c1 (stereo not given),inactive
17,CCc1nc(N)nc(N)c1-c1ccc(Cl)cc1,inactive
18,Oc1ccc2ccccc2c1SSc1c(O)ccc2ccccc12,23.5 µM (active)
19,C[C@@H](N)C1CCC(C(=O)Nc2ccncc2)CC1 (stereo not given in full),inactive
20,O=C(O)CCNC(=O)c1ccc(N=Nc2ccc(O)c(C(=O)O)c2)cc1,inactive

row,SMILES,Potency
1,CCOc1cc(CC(=O)N[C@@H](CC(C)C)c2ccccc2N2CCCCC2)ccc1C(=O)O,inactive
2,COC1=C(OC)C(=O)C(CCCCCCCCCCO)=C(C)C1=O,inactive
3,CCCS(=O)c1ccc2nc(NC(=O)OC)[nH]c2c1 (stereo not given),inactive
4,O=c1c(O)c(-c2cc(O)c(O)c(O)c2)oc2cc(O)cc(O)c12,inactive
5,CC(=O)NC[C@H]1CN(c2ccc(N3CCOCC3)c(F)c2)C(=O)O1,inactive
6,COC(=O)[C@H](Cc1ccccc1)NC(=O)[C@@H](N)CC(=O)O (H-Asp-Phe-OMe),inactive
7,Cc1ccc(C(=O)c2cc(O)c(O)c([N+](=O)[O-])c2)cc1,inactive
8,CC1(C)CCC(C)(C)c2cc(NC(=O)c3ccc(C(=O)O)cc3)ccc21,inactive
9,O=C1c2c(O)cc(O)cc2OC(c2ccc(O)c(O)c2)C1O (stereo not given),inactive
10,CC1=C(C(=O)O)N2C(=O)[C@@H](NC(=O)[C@H](N)C3=CCC=CC3)[C@H]2SC1,inactive
11,C[C@H](Cn1cnc2c(N)ncnc21)OCP(=O)(O)O,inactive
12,CN(C)CCCC1(c2ccc(F)cc2)OCc2cc(C#N)ccc21 (stereo not given),inactive
13,Cc1cc(=O)oc2cc(O)ccc12,inactive
14,COc1cc2c(cc1OC)C1CC(=O)C(CC(C)C)CN1CC2 (stereo not given),inactive
15,C[Se]CCC(N)C(=O)O (stereo not given),inactive
16,CCN(CC)C(=S)SSC(=S)N(CC)CC,166 nM (active) and 111 nM (active) and 1.19 µM (active)
17,Cc1ccc(NC(=O)c2ccc(CN3CCN(C)CC3)cc2)cc1Nc1nccc(-c2cccnc2)n1,inactive
18,COC(=O)N[C@H](C(=O)N[C@@H](Cc1ccccc1)[C@@H](O)CN(Cc1ccc(-c2ccccn2)cc1)NC(=O)[C@@H](NC(=O)OC)C(C)(C)C)C(C)(C)C,inactive
19,C=C(c1ccc(C(=O)O)cc1)c1cc2c(cc1C)C(C)(C)CCC2(C)C,inactive
20,CCCOc1ccc2nc(NC(=O)OC)[nH]c2c1,inactive
